Results: PubChem BioAssay (NCI)
The panel holds about 83,000 compounds, 20% with a hit somewhere; the sample as a whole holds those more often.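 Cell lines were cultured in 96-well plates, exposed to a single compound concentration, and assessed for percent growth 48 hours later.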 Values without a mark were called inactive. Activity calls are given as the source filed them. The calls were made as follows: active = growth percent below 10; inactive = the rest.

Key:
Assay in all cases: NCI-60 one-dose screen, 48 h (100 = growth as untreated, 0 = no growth, -100 = all killed)
Conditions in all cases: 10 µM unless noted
T-47D breast = test system: T-47D breast
BT-549 breast = test system: BT-549 breast
MDA-MB-435 melanoma = test system: MDA-MB-435 melanoma
SW-620 colon = test system: SW-620 colon
MCF7 breast = test system: MCF7 breast
HCT-116 colon = test system: HCT-116 colon
HCC-2998 colon = test system: HCC-2998 colon
KM12 colon = test system: KM12 colon

SMILES | growth (T-47D breast) | growth (BT-549 breast) | growth (MDA-MB-435 melanoma) | growth (SW-620 colon) | growth (MCF7 breast) | growth (HCT-116 colon) | growth (HCC-2998 colon) | growth (KM12 colon)
COc1cc2ncnc(Nc3ccc4c(cnn4C(=O)Nc4ccccc4)c3)c2cc1OC | 77.7% | 83.4% | 94.7% | 103% | 60.4% | 95.8% | 87.4% | 93.5%
Cc1ccc2c(O)c(O)cc(NC(C)CCCN)c2n1 (centres undefined) | 63.3% | 91.1% | 114% | 73.2% | 13.3% | 34.7% | 60.4% | 109%
CCN(CC)C(=O)C1(C)CCCC2(C)c3cc(OC(C)=O)ccc3CCC12 (centres undefined) | 71.7% | 95.4% | 72.9% | 89.1% | 87.9% | 84.9% | 109% | 82.2%
CC1CCCCC[N+]12CCCC2 (centres undefined) | 107% | 107% | 100% | 107% | 97.2% | 109% | 117% | 106%
COc1ccc(CN2C(=O)/C(=C\C(=O)c3ccc(OCCN4CCCCC4)cc3)c3ccccc32)cc1 | 15.5% | 81.5% | 95% | -39.9% (active) | 20.3% | 4.2% (active) | 94.9% | 89%
CCOC(=O)C1=C(C(F)(F)F)NC(=S)NC1CN1C(=O)c2ccccc2C1=O (centres undefined) | 107% | 118% | 118% | 93.1% | 88.4% | 103% | 63.3% | 111%
N=C(N)N=Nc1ccc(NN=C(N)N)cc1 | 97.3% | 88.9% | 109% | 38.3% | 90.9% | 85.9% | 86.6% | 43.8%
COc1ccc(-c2cn3ccnc3c(-c3ccc4ncn(C5CCCCC5)c4c3)n2)cc1 | -8.6% (active) | 31.1% | -18.6% (active) | 22.2% | 19.8% | 8.72% (active) | 37.4% | 16.8%
Cc1cc2c(-c3nc4ccccc4[nH]3)c(O)c(O)cc2c(O)c1-c1c(C)cc2c(-c3nc4ccccc4[nH]3)c(O)c(O)cc2c1O | -16.7% (active) | -6.04% (active) | 23.3% | 23.4% | 5.3% (active) | 7.37% (active) | 19.5% | -38.6% (active)
Nc1nc2c(c3cnccc13)C(c1ccc(Cl)c(Cl)c1)Cc1cnccc1-2 (centres undefined) | 16.9% | -39.1% (active) | -53% (active) | 3.85% (active) | 0.513% (active) | -37.8% (active) | -75.7% (active) | -34.8% (active)
Cc1sc(NC(=O)c2ccc(C(C)(C)C)cc2)c(C(=O)O)c1C | 87.5% | 88.8% | 96.1% | 60% | 62.2% | 45.3% | 71.2% | 28.8%
COCC(=O)NNc1[nH]c(-c2ccc(OC)cc2)cc1C#N | 106% | 113% | 102% | 114% | 108% | 110% | 133% | 104%
COc1ccc(C(=O)c2no[n+]([O-])c2C(=O)c2ccc(OC)cc2)cc1 | 24.7% | 50.3% | 44.3% | -82.9% (active) | 30.9% | -98.1% (active) | 110% | 102%
CCCCCCCCCC[N+](C)(C)C | 27.3% | 46.7% | 32.6% | 19% | 31.1% | 21.8% | 22% | -51.2% (active)
Ic1ccc(SSc2ccc(I)cc2)cc1 | 79.7% | 41.5% | 100% | 106% | 92.4% | 83.7% | 104% | 82.2%
Cc1cc(CSc2ccc(Cl)cc2)ccc1N | 84.1% | 55.6% | 104% | 126% | 112% | 101% | 97.7% | 70.7%
CCC(CCCN1C(=O)c2ccccc2C1=O)Nc1cc(OC)cc2c(C)ccnc12 (centres undefined) | 85.9% | 78.7% | 99.2% | 85.6% | 91.5% | 98% | 69% | 102%

SMILES | growth (T-47D breast) | growth (BT-549 breast) | growth (MDA-MB-435 melanoma) | growth (SW-620 colon) | growth (MCF7 breast) | growth (HCT-116 colon) | growth (HCC-2998 colon) | growth (KM12 colon)
Cc1nnc(/N=C2\NC(=O)/C(=C/C=C/c3ccccc3)S2)s1 | 53.8% | 52.2% | 16.3% | 74.1% | 39.9% | 36.9% | 67% | 42.7%
CC([C@H]1CC=C2C3CCC4=C[C@@H](N(C)C)CC[C@]4(C)C3CC[C@@]21C)N(C)C (some centres undefined) | 29.1% | 90.5% | -67.5% (active) | 9.89% (active) | 34.9% | -57% (active) | 49.6% | 30.6%
O=C1/C(=C/c2ccc(Cl)cc2)CCC/C1=C\c1ccc(Cl)cc1 | 79.6% | 97% | 15.9% | 30.6% | 17.3% | -42.6% (active) | 28.6% | 18.7%
CCCC(=O)NNc1[nH]c(-c2ccc(OC)cc2)cc1C(=O)OCC | 63.9% | 99.4% | 95.2% | 95.5% | 104% | 109% | 75.2% | 98.9%
CCCCCCCCc1ccc(OCCOCC[N+](C)(C)CC)cc1 (tested in a mixture with another compound) | 23.5% | 45.3% | 15.3% | 46.4% | 20.3% | 54.2% | 34.6% | 18%
COc1cc(OC)cc(-c2ccc(-c3ccc(C(=N)N)cc3)s2)c1 | -53.6% (active) | -72.4% (active) | -97.5% (active) | -73.7% (active) | -75.2% (active) | -93.3% (active) | -76.5% (active) | -84.9% (active)
CC(=N\N=C(N)N)/C(=N/N=C(N)N)c1ccccc1 | 60.8% | 88% | 103% | 86.3% | 18.9% | 80.4% | 73.8% | 70.4%
COc1cc(-c2nc(/C=C3/C(=O)Nc4ccccc43)c3ccccn23)cc(OC)c1OC | 53.7% | 94% | 55.6% | 88.7% | 40.1% | 67.2% | 78.1% | 47.6%
CCC(C)(C)c1ccc(OCCCCCCN2CCNCC2)cc1 | 40% | 89.1% | 25.9% | -10.4% (active) | 4.81% (active) | 6.39% (active) | -13.5% (active) | 25.2%
Cc1ccc([C@@H]2C[C@H](O)Cc3ccccc3N2)s1 | 99.1% | 110% | 103% | 101% | 107% | 116% | 101% | 109%
N=C(N)c1ccc(-c2ccc(-c3ccc(F)cc3)s2)cc1 | -57.5% (active) | -19.9% (active) | -99.2% (active) | -87.9% (active) | -83.5% (active) | -83.3% (active) | -77.5% (active) | -87.3% (active)
O=C(/C=C/c1c[nH]c2ccccc12)c1cc2ccccc2o1 | 82.8% | 79.6% | 92.1% | 95.2% | 65.9% | 62% | 105% | 75.7%
CCCC(CCC)Oc1ccc(CCCC2=C(O)c3ccccc3C(=O)C2=O)cc1 | 65.4% | 35.5% | 37.4% | 28.1% | 29% | 16.7% | 13.4% | 23.7%
COc1cc(CNC(=O)CCCC/C=C/C(C)C)ccc1OCc1nnc(Nc2ccccc2F)o1 | 65% | 76.9% | 100% | 98.9% | 66.9% | 53.5% | 90.8% | 78.8%
COc1ccc(-c2nc(SCC(C)C)nc(Nc3ccc([N+](=O)[O-])cc3)c2C#N)cc1 | 92.6% | 104% | 101% | 84.8% | 90.2% | 60.1% | 107% | 99.9%
O=C1CCNC1 | 107% | 105% | 104% | 103% | 103% | 105% | 118% | 111%
